Results reported in PubChem BioAssay.
Activity calls are given as the source filed them.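 Rule for the calls, unless noted: active = normalized viability below 100% at a tested concentration; inactive = the rest.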

Key:
[1] = sensitizers of A549 cells to miR-34 induction, primary screen, imaging, A549 dox-inducible miR-34, nuclei and caspase counts (AID 1347080;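 active = compounds whose cell count with miR-34 switched on is under 0.7 times the count with it off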); conditions: A549 miR-34 inducible, Hoechst nuclei count, 48 h
[2] = survival rescue of mitochondrial mutant cells in low glucose, primary screen, MELAS cybrids, Rieske KO mouse fibroblasts, CellTiter-Glo (AID 1508586;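 active = mean z-score across replicates of 1.96 or higher in either the MELAS or the Rieske mutant cell line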;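 note: z relative to plate mean and SD of compound and empty wells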)
[3] = ovarian cancer cell viability with rucaparib, profiling panel, oncology-focused library, rucaparib conditional (AID 1508598); conditions: patient-derived ovarian cancer cells, CellTiter-Glo viability, 144 h, stronger effect = lower value
[4] = viability rescue of complex I mutant cybrids, primary screen, cell-based, galactose medium, ATP luminescence (AID 1645843;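 active = z-score of at least 1.8 in each of two replicates, scored against plate mean and spread of sample wells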;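 note: positive z means more ATP and so rescue of galactose-driven cybrid death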); conditions: complex I mutant cybrid cells, 72 h, stronger effect = higher value
[5] = stronger effect = lower value, cell number ratio, induced over uninduced
[6] = measured here: relative caspase fold change +Dox/-Dox
[7] = measured here: total cells with miR-34 induction, stronger effect = lower value
[8] = measured here: total cells without miR-34 induction
[9] = MELAS cybrid survival, CellTiter-Glo 48 h, stronger effect = higher value
[10] = Rieske KO mouse fibroblast survival, CellTiter-Glo 72 h
[11] = at 0.000305 µM, OCI-C5x cells, with rucaparib 10 µM, 100% = cells with rucaparib alone
[12] = at 0.000305 µM, OCI-C5x cells, without rucaparib
[13] = at 0.000305 µM, OCI-P5x cells, with rucaparib 20 µM, 100% = cells with rucaparib alone
[14] = at 0.000305 µM, OCI-P5x cells, without rucaparib
[15] = at 0.00122 µM, OCI-C5x cells, with rucaparib 10 µM, 100% = cells with rucaparib alone
[16] = at 0.00122 µM, OCI-C5x cells, without rucaparib
[17] = at 0.00122 µM, OCI-P5x cells, with rucaparib 20 µM, 100% = cells with rucaparib alone
[18] = at 0.00122 µM, OCI-P5x cells, without rucaparib
[19] = at 0.00488 µM, OCI-C5x cells, with rucaparib 10 µM, 100% = cells with rucaparib alone
[20] = at 0.00488 µM, OCI-C5x cells, without rucaparib
[21] = at 0.00488 µM, OCI-P5x cells, with rucaparib 20 µM, 100% = cells with rucaparib alone
[22] = at 0.00488 µM, OCI-P5x cells, without rucaparib
[23] = at 0.0195 µM, OCI-C5x cells, with rucaparib 10 µM, 100% = cells with rucaparib alone
[24] = at 0.0195 µM, OCI-C5x cells, without rucaparib
[25] = at 0.0195 µM, OCI-P5x cells, with rucaparib 20 µM, 100% = cells with rucaparib alone
[26] = at 0.0195 µM, OCI-P5x cells, without rucaparib
[27] = at 0.0781 µM, OCI-C5x cells, with rucaparib 10 µM, 100% = cells with rucaparib alone
[28] = at 0.0781 µM, OCI-C5x cells, without rucaparib
[29] = at 0.0781 µM, OCI-P5x cells, with rucaparib 20 µM, 100% = cells with rucaparib alone
[30] = at 0.0781 µM, OCI-P5x cells, without rucaparib
[31] = at 0.313 µM, OCI-C5x cells, with rucaparib 10 µM, 100% = cells with rucaparib alone
[32] = at 0.313 µM, OCI-C5x cells, without rucaparib
[33] = at 0.313 µM, OCI-P5x cells, with rucaparib 20 µM, 100% = cells with rucaparib alone
[34] = at 0.313 µM, OCI-P5x cells, without rucaparib
[35] = at 1.25 µM, OCI-C5x cells, with rucaparib 10 µM, 100% = cells with rucaparib alone
[36] = at 1.25 µM, OCI-C5x cells, without rucaparib
[37] = at 1.25 µM, OCI-P5x cells, with rucaparib 20 µM, 100% = cells with rucaparib alone
[38] = at 1.25 µM, OCI-P5x cells, without rucaparib
[39] = at 5 µM, OCI-C5x cells, with rucaparib 10 µM, 100% = cells with rucaparib alone
[40] = at 5 µM, OCI-C5x cells, without rucaparib
[41] = at 5 µM, OCI-P5x cells, with rucaparib 20 µM, 100% = cells with rucaparib alone
[42] = at 5 µM, OCI-P5x cells, without rucaparib

COc1cc(C(=O)NC2CCN(C)CC2)ccc1Nc1ncc2c(n1)N(C1CCCC1)CC(F)(F)C(=O)N2C
fold change [1, 5]: 1.05 (inactive) | fold change [1, 6]: 0.442 | cell count [1, 7]: 1340 | cell count [1, 8]: 1280 | z-score [2, 9]: -0.321 (inactive) | z-score [2, 10]: -2.73 | viability [3, 11]: 103% (inactive) | viability [3, 12]: 98.4% (active) | viability [3, 13]: 95.2% (active) | viability [3, 14]: 86.9% (active) | viability [3, 15]: 97.8% (active) | viability [3, 16]: 102% (inactive) | viability [3, 17]: 99.5% (active) | viability [3, 18]: 93.6% (active) | viability [3, 19]: 111% (inactive) | viability [3, 20]: 105% (inactive) | viability [3, 21]: 89.4% (active) | viability [3, 22]: 69.2% (active) | viability [3, 23]: 73.1% (active) | viability [3, 24]: 61.3% (active) | viability [3, 25]: 68.6% (active) | viability [3, 26]: 21.8% (active) | viability [3, 27]: 64% (active) | viability [3, 28]: 42.6% (active) | viability [3, 29]: 63% (active) | viability [3, 30]: 15.8% (active) | viability [3, 31]: 39.9% (active) | viability [3, 32]: 27.3% (active) | viability [3, 33]: 70.3% (active) | viability [3, 34]: 15.5% (active) | viability [3, 35]: 31% (active) | viability [3, 36]: 19.6% (active) | viability [3, 37]: 66.4% (active) | viability [3, 38]: 17.5% (active) | viability [3, 39]: 25.7% (active) | viability [3, 40]: 19.7% (active) | viability [3, 41]: 53.1% (active) | viability [3, 42]: 17.9% (active)

CC(C)(C)C(=O)Nc1ccc2c(c1)C(=O)C(=O)c1ccccc1-2
fold change [1, 5]: 1.31 (inactive) | fold change [1, 6]: 0.69 | cell count [1, 7]: 833 | cell count [1, 8]: 636 | z-score [2, 9]: 0.258 (inactive) | z-score [2, 10]: -7.92 | viability [3, 11]: 109% (inactive) | viability [3, 12]: 109% (inactive) | viability [3, 13]: 95.2% (active) | viability [3, 14]: 90.7% (active) | viability [3, 15]: 127% (inactive) | viability [3, 16]: 103% (inactive) | viability [3, 17]: 99.1% (active) | viability [3, 18]: 91.1% (active) | viability [3, 19]: 116% (inactive) | viability [3, 20]: 114% (inactive) | viability [3, 21]: 78.7% (active) | viability [3, 22]: 63.1% (active) | viability [3, 23]: 119% (inactive) | viability [3, 24]: 112% (inactive) | viability [3, 25]: 79% (active) | viability [3, 26]: 64.3% (active) | viability [3, 27]: 118% (inactive) | viability [3, 28]: 113% (inactive) | viability [3, 29]: 63.5% (active) | viability [3, 30]: 45.6% (active) | viability [3, 31]: 81.1% (active) | viability [3, 32]: 112% (inactive) | viability [3, 33]: 29.6% (active) | viability [3, 34]: 18.8% (active) | viability [3, 35]: 114% (inactive) | viability [3, 36]: 113% (inactive) | viability [3, 37]: 103% (inactive) | viability [3, 38]: 104% (inactive) | viability [3, 39]: 70.9% (active) | viability [3, 40]: 107% (inactive) | viability [3, 41]: 2.26% (active) | viability [3, 42]: 7.62% (active)

CN(C)C(=O)c1ccc(S(=O)(=O)c2ccc(NC(=O)C(C)(O)C(F)(F)F)c(Cl)c2)cc1 (stereo not drawn)
fold change [1, 5]: 0.887 (inactive) | fold change [1, 6]: 0.601 | cell count [1, 7]: 6480 | cell count [1, 8]: 7310 | z-score [2, 9]: -0.391 (inactive) | z-score [2, 10]: -0.0234

C[C@H]1CC[C@H]2[C@@H](C)C(OC(=O)CCC(=O)O)O[C@H]3O[C@@]4(C)CC[C@@H]1[C@]32OO4 (stereo partly drawn)
fold change [1, 5]: 0.953 (inactive) | fold change [1, 6]: 0.708 | cell count [1, 7]: 4220 | cell count [1, 8]: 4430 | z-score [2, 9]: -0.298 (inactive) | z-score [2, 10]: -0.0832

CN(C)CCOc1ccc(-c2nc(-c3ccc4c(c3)CCC4=NO)c(-c3ccncc3)[nH]2)cc1
fold change [1, 5]: 0.921 (inactive) | fold change [1, 6]: 1.04 | cell count [1, 7]: 6630 | cell count [1, 8]: 7200 | z-score [2, 9]: -0.178 (inactive) | z-score [2, 10]: 0.963 | viability [3, 11]: 124% (inactive) | viability [3, 12]: 144% (inactive) | viability [3, 13]: 72.5% (active) | viability [3, 14]: 88.8% (active) | viability [3, 15]: 121% (inactive) | viability [3, 16]: 132% (inactive) | viability [3, 17]: 70.7% (active) | viability [3, 18]: 68.7% (active) | viability [3, 19]: 121% (inactive) | viability [3, 20]: 153% (inactive) | viability [3, 21]: 70.2% (active) | viability [3, 22]: 74.7% (active) | viability [3, 23]: 109% (inactive) | viability [3, 24]: 138% (inactive) | viability [3, 25]: 69.4% (active) | viability [3, 26]: 73.6% (active) | viability [3, 27]: 125% (inactive) | viability [3, 28]: 133% (inactive) | viability [3, 29]: 83.1% (active) | viability [3, 30]: 111% (inactive) | viability [3, 31]: 119% (inactive) | viability [3, 32]: 140% (inactive) | viability [3, 33]: 85.3% (active) | viability [3, 34]: 114% (inactive) | viability [3, 35]: 120% (inactive) | viability [3, 36]: 153% (inactive) | viability [3, 37]: 78.5% (active) | viability [3, 38]: 108% (inactive) | viability [3, 39]: 136% (inactive) | viability [3, 40]: 187% (inactive) | viability [3, 41]: 1.04% (active) | viability [3, 42]: 102% (inactive)

CCn1cnc(NC(=O)N(C)CC2Cc3ccccc3O2)n1 (stereo not drawn)
fold change [1, 5]: 0.971 (inactive) | fold change [1, 6]: 1.16 | cell count [1, 7]: 9520 | cell count [1, 8]: 9810 | z-score [2, 9]: -0.133 (inactive) | z-score [2, 10]: -0.0873 | z-score [4]: -0.62 (inactive)
